# Measured values reported in PubChem BioAssay (EPA / NIEHS).
# Records with an inconclusive call do not appear. The source made the active and inactive calls. How the source made its calls: active means hit-call score of the fitted dose curve at least 0.9, where 1 is the maximum; inconclusive means response in the unintended direction; inactive means score below 0.9.
# Assay: ATG_M_32_TRANS: Attagene TRANS-FACTORIAL HepG2 Assay for M32 Transcription Factor (Internal Marker) (AID 2282984)
# Conditions: HepG2 Attagene TRANS M32 internal marker reporter
# Description: ATG_TRANS is a cell-based, multiplexed-readout assay that uses HepG2, a human liver cell line, with measurements taken at 24 hours after chemical dosing in a 24-well plate.ATG_M_32_TRANS is one of 30 assay component(s) measured or calculated from the ATG_TRANS assay. It is designed to make measurements of mRNA induction, a form of inducible reporter, as detected with fluorescence intensity signals by Reverse transcription polymerase chain reaction (RT-PCR) and Capillary electrophoresis technology.Data from the assay component ATG_M_32_TRANS was analyzed into 1 assay endpoint. This assay endpoint, ATG_M_32_TRANS, was analyzed in the positive analysis fitting direction relative to DMSO as the negative control and baseline of activity. Using a type of inducible reporter, measures of mRNA for gain-of-signal activity can be used to understand the background control at the transcription factor-level as they relate to the gene . Furthermore, this assay endpoint can be referred to as a secondary readout, because this assay has produced multiple assay endpoints where this one serves a background control function. To generalize the intended target to other relatable targets, this assay endpoint is annotated to the background measurement intended target family, where the subfamily is internal marker.
# Human liver HepG2 cells are transiently transfected with multiple reporter transcription units (MRTUs) in 6-well plates using FuGene 6 reagent (Roche; 3 ml FuGene/1 mg DNA). The MRTU constructs are regulated by a cis-regulating element (promoter). […] A major difference between the CIS and TRANS system is that in CIS activities of endogenous TFs are measured, whereas the TRANS assay evaluates changes in activities of exogenous, chimeric NR-Gal4 proteins. […] At the end of 24 hour incubation, total RNA was isolated using TriZol reagent (Invitrogen). The isolated RNA is then reverse-transcribed using oligo(dT) primer and Mo-MLV reverse transcriptase (Invitrogen) with DNAse I (Ambion) treatment for 30 min. The one-tenth of the produced cDNA was amplified by PCR using Taq DNA polymerase (Invitrogen) and two reporter sequence-specific primers. The PCR products were fluorescently labeled by primer extension with 6-arboxyfluorescein (6-FAM) 5'-labeled reporter sequence-specific primer (2 min at 95 C, 20 s at 68 C and 10 min at 72 C) and these products were digested with 5U of HpaI (New England Biolabs) for 2h at 37 C. The fragments were purified using Qiaquick PCR columns (Qiagen), analyzed on an ABI 3130xL genetic analyzer (Applied Biosystems) with peak positions identified by using a set of X-rhodamine (ROX)-labeled MapMarker1000 molecular weight standards (BioVentures). The raw capillary electrophoresis data was processed using Attagraph software (Attagene).
Compound,outcome,AC50
COC(=O)C(F)(F)C(F)(F)C(F)(F)C(F)(F)C(F)(F)F,inactive,–
CCOC(OCC)C(=O)c1ccccc1,inactive,–
NC(C(F)(F)F)C(F)(F)F,inactive,–
COc1ccccc1NC(=O)c1cc2ccccc2cc1O,inactive,–
C/C=C/C(=O)C1=C(C)CCCC1(C)C,inactive,–
Oc1cccc2c(O)cccc12,inactive,–
O=C(CC(=O)C(F)(F)C(F)(F)C(F)(F)F)c1cccs1,inactive,–
COC(=O)C(F)(F)C(F)(F)C(F)(F)F,inactive,–
CCCCC(CC)C(=O)O (stereo not given),inactive,–
O=C1c2ccccc2C(=O)c2c(O)c(O)cc(O)c21,inactive,–
C=Cc1ccc(O)c(OC)c1,inactive,–
O=P(O)(O)CCC(F)(F)C(F)(F)C(F)(F)C(F)(F)C(F)(F)C(F)(F)F,inactive,–
FC(F)(F)C(F)(F)C(F)(F)C(F)(F)I,inactive,–
C=C(c1ccc(C(=O)O)cc1)c1cc2c(cc1C)C(C)(C)CCC2(C)C,inactive,–
Oc1ccc(Cc2ccccc2O)cc1,inactive,–
CCOC(=O)c1nc(C(Cl)(Cl)Cl)n(-c2ccc(Cl)cc2Cl)n1,–,100 µM (active)
FC(F)=C(F)C(F)(F)C(F)(F)C(F)(F)C(F)F,inactive,–
CCCCCCCCCCCC(=O)O,inactive,–
CCO[Si](CCC1CCC2OC2C1)(OCC)OCC (stereo not given),inactive,–
CC(C)[C@@H]1CC[C@@H](C)C[C@H]1O,inactive,–

Compound,outcome,AC50
O=C1OC(=O)C(F)(F)C1(F)F,inactive,–
CCO[Si](C)(C)OCC,inactive,–
Cc1cc(C(C)(C)C)c(O)c(C(C)(C)C)c1,inactive,–
CCC(C)c1nccnc1OC (stereo not given),inactive,–
O=C(C=C(O)C(F)(F)F)C(F)(F)F,inactive,–
O=CC(F)(F)C(F)(F)C(F)(F)F,inactive,–
CCCCCCc1ccc(N)cc1,inactive,–
CCOC(=O)CN[C@@H](C(=O)N1CC[C@H]1C(=O)NCc1ccc(/C(N)=N/O)cc1)C1CCCCC1,inactive,–
O=C(NO)c1ccccc1,inactive,–
CCC(=O)O,inactive,–
Nc1cc(Cl)c(-c2cc(Cl)c(N)cc2Cl)cc1Cl,inactive,–
C=CC(=O)OCCC(F)(F)C(F)(F)C(F)(F)C(F)(F)C(F)(F)C(F)(F)C(F)(F)C(F)(F)F,inactive,–
O=S(=O)(O)c1ccc2cc(O)ccc2c1,inactive,–
CCCCCCCCCCCCCCCCCC[N+](C)(C)Cc1ccccc1,inactive,–
O=C1Cc2ccccc2N1c1c(Cl)cccc1Cl,inactive,–
Clc1ccc(Nc2nnc(Cc3ccncc3)c3ccccc23)cc1,inactive,–
O=C(Nc1ccc(Cl)c(Cl)c1)c1cc(Cl)cc(Cl)c1O,inactive,–
NCc1cccc(CN)c1,inactive,–
O=C1OC2(c3ccccc31)c1cc(I)c(O)c(I)c1Oc1c2cc(I)c(O)c1I,inactive,–
NS(=O)(=O)O,inactive,–
